In the supplement of paper PMC8728848:
Many of the other results were omitted from the sample, so the strongest signals are more common in it than they were.

What was measured:
Experiment in all cases: glycan array binding signal (z-score within array); higher = stronger binding
Conditions in all cases: glycan notation: IUPAC condensed, linker removed
[1] = molecular target: Fuc(a1-2)Gal(b1-3)GlcNAc(b1-3)GalNAc
How it was run: (§1)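 From the Consortium for Functional Glycomics database, 3228 arrays were curated, keeping only those whose protein sequence was available. Binding is given as a within-array Z-score averaged across arrays sharing a protein sequence and across linkers. Negative Z-scores can be read as non-binding.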

[2] = molecular target: Fuc(a1-2)Gal(b1-3)GlcNAc(b1-3)[Fuc(a1-2)Gal(b1-3)GlcNAc(b1-6)]GalNAc
How it was run: as §1

[3] = molecular target: Fuc(a1-2)Gal(b1-4)GlcNAc(b1-2)[Fuc(a1-2)Gal(b1-4)GlcNAc(b1-4)]Man(a1-3)[Fuc(a1-2)Gal(b1-4)GlcNAc(b1-2)Man(a1-6)]Man(b1-4)GlcNAc(b1-4)GlcNAc
How it was run: as §1

[4] = molecular target: Fuc(a1-2)Gal(b1-4)[Fuc(a1-3)]GlcNAc(b1-2)[Fuc(a1-2)Gal(b1-4)[Fuc(a1-3)]GlcNAc(b1-4)]Man(a1-3)[Fuc(a1-2)Gal(b1-4)[Fuc(a1-3)]GlcNAc(b1-2)Man(a1-6)]Man(b1-4)GlcNAc(b1-4)GlcNAc
How it was run: as §1

[5] = molecular target: Fuc(a1-2)[Gal(a1-3)]Gal(b1-3)GlcNAc(b1-2)Man(a1-3)[Fuc(a1-2)[Gal(a1-3)]Gal(b1-3)GlcNAc(b1-2)Man(a1-6)]Man(b1-4)GlcNAc(b1-4)GlcNAc
How it was run: as §1

[6] = molecular target: Fuc(a1-2)[Gal(a1-3)]Gal(b1-4)Glc
How it was run: as §1

[7] = molecular target: Fuc(a1-2)[Gal(a1-3)]Gal(b1-4)GlcNAc(b1-2)Man
How it was run: as §1

[8] = molecular target: Fuc(a1-2)[Gal(a1-3)]Gal(b1-4)GlcNAc(b1-2)Man(a1-3)[Fuc(a1-2)[Gal(a1-3)]Gal(b1-4)GlcNAc(b1-2)Man(a1-6)]Man(b1-4)GlcNAc(b1-4)GlcNAc
How it was run: as §1

[9] = molecular target: Fuc(a1-2)[GalNAc(a1-3)]Gal(b1-3)GlcNAc(b1-2)Man(a1-3)[Fuc(a1-2)[GalNAc(a1-3)]Gal(b1-3)GlcNAc(b1-2)Man(a1-6)]Man(b1-4)GlcNAc(b1-4)GlcNAc
How it was run: as §1

[10] = molecular target: Fuc(a1-2)[GalNAc(a1-3)]Gal(b1-4)GlcNAc(b1-2)Man(a1-3)[Fuc(a1-2)[GalNAc(a1-3)]Gal(b1-4)GlcNAc(b1-2)Man(a1-6)]Man(b1-4)GlcNAc(b1-4)GlcNAc
How it was run: as §1

[11] = molecular target: Fuc(a1-2)[GalNAc(a1-3)]Gal(b1-4)[Fuc(a1-3)]GlcNAc
How it was run: as §1

[12] = molecular target: Fuc(a1-2)[GalNAc(a1-3)]Gal(b1-4)[Fuc(a1-3)]GlcNAc(b1-3)GalNAc
How it was run: as §1

[13] = molecular target: Fuc(a1-3)GlcNAc
How it was run: as §1

[14] = molecular target: Fuc(a1-3)[Gal(b1-4)]GlcNAc6S
How it was run: as §1

[15] = molecular target: Fuc(a1-4)GlcNAc
How it was run: as §1

[16] = molecular target: Fuc(b1-3)GlcNAc
How it was run: as §1

[17] = molecular target: Gal(a1-3)Gal
How it was run: as §1

[18] = molecular target: Gal(a1-3)Gal(b1-3)GlcNAc(b1-2)Man(a1-3)[Gal(a1-3)Gal(b1-3)GlcNAc(b1-2)Man(a1-6)]Man(b1-4)GlcNAc(b1-4)GlcNAc
How it was run: as §1

[19] = molecular target: Gal(a1-3)Gal(b1-3)[Fuc(a1-4)]GlcNAc(b1-2)Man(a1-3)[Gal(a1-3)Gal(b1-3)[Fuc(a1-4)]GlcNAc(b1-2)Man(a1-6)]Man(b1-4)GlcNAc(b1-4)GlcNAc
How it was run: as §1

[20] = molecular target: Gal(a1-3)Gal(b1-4)GlcNAc
How it was run: as §1

[21] = molecular target: Gal(a1-4)Gal(b1-4)Glc
How it was run: as §1

[22] = molecular target: Gal(b1-3)GalNAc
How it was run: as §1

[23] = molecular target: Gal(b1-3)GlcNAc(b1-2)Man(a1-3)[Gal(b1-3)GlcNAc(b1-2)Man(a1-6)]Man(b1-4)GlcNAc(b1-4)[Fuc(a1-6)]GlcNAc
How it was run: as §1

[24] = molecular target: Gal(b1-3)GlcNAc(b1-3)Gal(b1-4)GlcNAc(b1-3)Gal(b1-4)GlcNAc(b1-2)[Gal(b1-3)GlcNAc(b1-3)Gal(b1-4)GlcNAc(b1-3)Gal(b1-4)GlcNAc(b1-6)]Man(a1-6)[Gal(b1-3)GlcNAc(b1-3)Gal(b1-4)GlcNAc(b1-3)Gal(b1-4)GlcNAc(b1-2)Man(a1-3)]Man(b1-4)GlcNAc(b1-4)[Fuc(a1-6)]GlcNAc
How it was run: as §1

[25] = molecular target: Gal(b1-3)[Fuc(a1-4)]GlcNAc(b1-6)GalNAc
How it was run: as §1

[26] = molecular target: Gal(b1-4)GlcNAc(b1-3)Gal(b1-4)GlcNAc(b1-2)Man(a1-3)[Gal(b1-4)GlcNAc(b1-3)Gal(b1-4)GlcNAc(b1-2)Man(a1-6)]Man(b1-4)GlcNAc(b1-4)[Fuc(a1-6)]GlcNAc
How it was run: as §1

[27] = molecular target: Gal(b1-4)GlcNAc(b1-3)Gal(b1-4)GlcNAc(b1-2)[Gal(b1-4)GlcNAc(b1-3)Gal(b1-4)GlcNAc(b1-6)]Man(a1-6)[Gal(b1-4)GlcNAc(b1-3)Gal(b1-4)GlcNAc(b1-2)Man(a1-3)]Man(b1-4)GlcNAc(b1-4)GlcNAc
How it was run: as §1

[28] = molecular target: Gal(b1-4)GlcNAc(b1-3)Gal(b1-4)GlcNAc(b1-3)Gal(b1-4)GlcNAc(b1-2)Man(a1-3)[Gal(b1-4)GlcNAc(b1-3)Gal(b1-4)GlcNAc(b1-3)Gal(b1-4)GlcNAc(b1-2)Man(a1-6)]Man(b1-4)GlcNAc(b1-4)GlcNAc
How it was run: as §1

B1: PX9961V-pdi-562-26-562 (Parabacteroides distasonis) (protein)
chain: EIFSEITTDNYYQNSNNIYAALVNNYAKAFSTGWSDARYFLQEVTADQLMIPTRGKHGYNGGEYVRLHEHKWTVEENFVYNGWAAPFQGIALCNNTLSDFENLDFSTFKLTEETKNEYIAELRALRVWNYMFLIDFFRHVPIVTDIEEVKAQSTPLEVFNFMESELLAILPDLPKNRGVSRFDQAGVASILVRLYLNAEKWIGISKYDECEQMAQAILDGKYGEYSIDPDYRGPFRSGINGYRSKENIMEFAIKKNYFEASWLYNMWMHYQDRYSLDNDWQGWNGGNLAPSRDLYGNLYQDKLGMPFEKFPDGDIRKKAFRVISNDGDYEGFFLMGTQYKFDYEKGYGFTDEVITGTEEYNGKPLVYVDQVGRFSEGETGLAKGSHVIYGEENTGYRLIKFPWLPQSKDLFQMNSIPEIRLAEIYYSLAECKYRSGDKIGAARLLDVVRKRYYKAEDWSKFSYESNISKLTDDEFVDELGREFIGERHRRIDLIRWNRFSEGAWWDKTPDATNQDVFPIPYRALNANPLLKQTTAGF
- glycan array binding signal (z-score) [1]: -0.58
- glycan array binding signal (z-score) [2]: 2.04
- glycan array binding signal (z-score) [3]: -0.54
- glycan array binding signal (z-score) [4]: -0.424
- glycan array binding signal (z-score) [5]: -0.108
- glycan array binding signal (z-score) [6]: -0.228
- glycan array binding signal (z-score) [7]: -0.182
- glycan array binding signal (z-score) [8]: 3.45
- glycan array binding signal (z-score) [9]: -0.21
- glycan array binding signal (z-score) [10]: 4.28
- glycan array binding signal (z-score) [11]: -0.369
- glycan array binding signal (z-score) [12]: 7.22
- glycan array binding signal (z-score) [13]: -0.508
- glycan array binding signal (z-score) [14]: 0.861
- glycan array binding signal (z-score) [15]: -0.596
- glycan array binding signal (z-score) [16]: -0.328
- glycan array binding signal (z-score) [17]: 0
- glycan array binding signal (z-score) [18]: 2.03
- glycan array binding signal (z-score) [19]: 3.94
- glycan array binding signal (z-score) [20]: 0.068
- glycan array binding signal (z-score) [21]: -0.099
- glycan array binding signal (z-score) [22]: -0.185
- glycan array binding signal (z-score) [23]: 5.1
- glycan array binding signal (z-score) [24]: 4.46
- glycan array binding signal (z-score) [25]: 6.13
- glycan array binding signal (z-score) [26]: 4.04
- glycan array binding signal (z-score) [27]: 4.58
- glycan array binding signal (z-score) [28]: 4.36
